Laboratory results taken from PubChem BioAssay AID624296 (National Center for Advancing Translational Sciences (NCATS), 2012).
Screen size: about 350,000 compounds; about 9,900 (2.8%) were called active. A call without a number means that no potency is given here. Another 15% or so got no clear call; they are omitted. Only a selection was taken, and actives are over-represented in it overall. Values without a mark were called inactive. The call rests on the fitted dose curve; in most records, active means well fitted activation curve with a large enough effect; inconclusive means small, poorly fitted or top-dose-only effect; inactive means no such curve, though single readings can be large or run the other way.

Assay: A quantitative high throughput screen for small molecules that induce DNA re-replication in MCF 10a normal breast cells. Further: nearly all actives have a fitted effect of over 50% in size.
Details: MCF 10A DNA re-replication, Hoechst nuclear intensity, 48 h; series mostly up to 46.1 µM
Potency means the concentration at half of the fitted maximal effect.

SMILES | Potency | activity, positive = re-replication
O=S(=O)(c1ccc(SCc2ccccc2)nc1)N1CCCCCC1 | inactive | 
O=C(Nc1ccc(NC(=O)c2cccs2)cc1)c1ccc2ccccc2c1 | inactive | 
CCC1=Nc2cc(C(=O)NCCCN3CCOCC3)ccc2Sc2ccc(Br)cc21 | inactive | 
N#Cc1nc(COc2ccc(-c3ccccc3)cc2)oc1NCc1cccnc1 | 7.94 µM (active) | 
COc1ccc(CN(C)C(=O)c2cc(-c3ccc(C)cc3C)nc3ccccc23)c(OC)c1OC | 23.1 µM (active) | 
O=C(COC(=O)c1ccc(F)cc1)NCC1COc2ccccc2O1 (configuration not stated) | inactive | 
Cc1ccc(C)c(S(=O)(=O)N2CCN(c3ncnc4sccc34)CC2)c1 | 18.4 µM (active) | 
CCS(=O)(=O)C1=NSC2=NC(=O)/C(=C\c3cc(C)n(-c4cccc(OC)c4)c3C)C(=N)N21 | 5.8 µM (active) | 
COc1ccc(CNC(=O)CN2C(=O)NC3(CCCc4sccc43)C2=O)cc1 (configuration not stated) | inactive | 
CN1C(=O)c2ccc(C(=O)Nc3ccc(Br)cn3)cc2C1=O | inactive | 
COc1ccccc1-c1sc2ccccc2c1-c1ccc(C(C)=O)cc1 | inactive | 
O=C(c1cn(-c2ccccc2)nc1-c1cc2ccccc2oc1=O)N1CCOCC1 | inactive | 
CCOC(=O)C1CCN(c2ncnc3c2c(-c2ccccc2)cn3-c2ccc(C)cc2)CC1 | inactive | 
CCCc1ccc(-c2c(C)sc(NC(=O)c3ccnn3C)c2C#N)cc1 | 16.4 µM (active) | 
Cc1ccc(C(=O)/C=C/c2c(C)nn(-c3ccccc3)c2Cl)cc1 | 16.4 µM (active) | 
NCCN1CCN2C(=O)CN(C(=O)c3ccccc3)CC12 (configuration not stated) | inactive | 
Cc1nc(-c2ccccc2)sc1C(=O)/C=C/N(C)C | inactive | 
O=C(NC1CCCCC1)c1cc([N+](=O)[O-])ccc1N1CCOCC1 | inactive | 
CC(=O)c1c(C)oc2ccc(NS(=O)(=O)c3ccc(C(=O)O)cc3)cc12 | inactive | 
CN(C)C(=O)CCc1ccc2c3c([nH]c2c1)[C@]1(C)[C@@H](C(=O)N2CCOCC2)C[C@H](CC(=O)NCCc2ccccn2)C(=O)N1CC3 | inactive | 
COc1cccc(C=CC(=O)C=CC=Cc2ccccc2)c1 | 16.4 µM (active) | 
COc1cccc(N(CC(=O)Nc2cccc(F)c2)S(C)(=O)=O)c1 | inactive | 
COc1ccc(OC)c(NC(=O)c2sc3nc(C)cc(C)c3c2N)c1 | 11.6 µM (active) | 
COc1ccc2oc(N)nc2c1 | inactive | 
Cc1ccc(-c2nn(-c3ccccc3)cc2/C=C2\SC(=S)N(CCCCCC(=O)O)C2=O)o1 | 18.4 µM (active) | 
CC(C)(C)C(=O)Nc1cccc(-c2ccc[nH]2)n1 | inactive | 

SMILES | Potency | activity, positive = re-replication
CCN(C(=O)CSc1cccc[n+]1[O-])c1ccccc1 | inactive | 
CCN(CC)CCCC(C)n1c2nc(=O)[nH]c(=O)c-2nc2cc(Cl)ccc21 (configuration not stated) | inactive | 
O=C(CNC(=O)c1ccco1)NNC(=O)c1ccc(Br)cc1 | inactive | 
O=C(NCCc1ccco1)c1ccc(OCc2cn3ccccc3n2)cc1 | inactive | 
COc1ccc(Cn2c(=S)[nH]c3cc(C(=O)NCCCN4CCOCC4)ccc3c2=O)cc1 | inactive | 
O=C(Nc1cccc(C(F)(F)F)c1)c1cc(Br)cc(Br)c1O | 4.73 µM (active) | 
CCC(=O)N1CCc2cc(Br)c(S(=O)(=O)NCCN3CCCCC3CC)cc21 (configuration not stated) | inactive | 
Cn1c(=O)c2c(ncn2CC(=O)N2CCN(c3ccccc3)CC2)n(C)c1=O | inactive | 
O=C(Cc1ccc(Cl)cc1)c1ccccc1 | inactive | 
COc1cc(C(=O)OCc2cc(=O)n3ccsc3n2)ccc1OC(C)C | inactive | 
COc1ccc(Cl)cc1NC(=O)CN(C)CC(=O)Nc1ccc2c(c1)OCO2 | inactive | 
COc1cc(NS(=O)(=O)c2ccc(N=Cc3c(C)[nH]n(-c4ccccc4)c3=O)cc2)nc(OC)n1 | inactive | 
CC(C)(C)OC(=O)N(Cc1ccccc1)Cc1ccc(OCc2cccc(NC(=O)c3ccccc3)c2)cc1 | inactive | 
O=C(OC12CC3CC(CC(C3)C1)C2)c1ccc(NCc2cc(O)ccc2O)cc1 | inactive | 
CC1CN(Cc2ccccc2)C(=S)NC1=O (configuration not stated) | inactive | 
CC(C)(C)OC(=O)C[C@@H]1C/C=C\C[C@@H](CC(=O)NCCO)C(=O)N[C@H](Cc2c[nH]c3ccccc23)COC1=O | inactive | 
CSc1nc2ccccc2c(=O)n1Cc1ccc(F)cc1 | inactive | 
Cc1nc2sc(C(=O)c3ccccc3)c(N)c2c2c1CCCC2 | 14.6 µM (active) | 
CC(C)(C)c1ccc(C(=O)NCC(=O)OCN2C(=O)c3ccccc3C2=O)cc1 |  | -182% [at 0.0737 µM]
CCN(CC(=O)Nc1ccc(NC(C)=O)cc1)C(=O)CSC(=S)N1CCCC1 | inactive | 
CCN1C[C@@H]2[C@@H]3C(=O)N(Cc4ccccc4)C(=O)[C@@H]3[C@](C)(C1=O)N2C(=O)c1ccc(C(C)(C)C)cc1 | inactive | 
NC(=S)N/N=C/c1ccc([N+](=O)[O-])cc1 | inactive | 
O=C(Cc1ccc([N+](=O)[O-])cc1)NCCc1ccc2c(c1)OCO2 | inactive | 
CCCC(=O)n1nc(-c2ccccc2)nc1N | inactive | 
Cc1csc(NC(=O)C2CCN(S(=O)(=O)c3ccccc3)CC2)n1 | inactive | 
Cc1ccc(OCCCC(=O)Nc2ccc3c(c2)OCCO3)cc1 | inactive | 

SMILES | Potency | activity, positive = re-replication
O=C(O)c1ccccc1/C=N/Nc1ccc(S(=O)(=O)Nc2ccc(Cl)cc2)cc1[N+](=O)[O-] | inactive | 
Cc1cccc(NC(=O)c2nnn(-c3cccc(C(F)(F)F)c3)c2N)c1 | inactive | 
COc1ccc(S(=O)(=O)N2CCOC2CNC(=O)C(=O)NCc2ccncc2)cc1OC (configuration not stated) | inactive | 
Cc1onc(-c2c(F)cccc2Cl)c1C(=O)Nc1cccc(S(=O)(=O)N2CCCCC2)c1 | 14.6 µM (active) | 
CC(C)(C)OC(=O)C1=C(CO)CS[C@@H]2[C@H](NC(=O)Cc3ccccc3)C(=O)N12 | inactive | 
COc1cccc(-n2c(SCC(=O)NC3CCS(=O)(=O)C3)nc3ccccc3c2=O)c1 (configuration not stated) | inactive | 
CC1(C)CC(=O)C=C(c2ccc(Cl)c(C(F)(F)F)c2)C1 | inactive | 
COc1ccc2[nH]c(=O)c(CNc3ccc(C)c(C)c3)cc2c1 | 14.6 µM (active) | 
COc1ccc(C(=O)Nc2ccc(N3CCC(C)CC3)cc2)cc1Br | inactive | 
OC(COc1ccccc1)CN1CCN(c2cccc(Cl)c2)CC1 (configuration not stated) | inactive | 
O=c1nc(NO)ccn1C1CCCO1 (configuration not stated) | inactive | 
CC(C)C(NC(=O)c1c(F)cccc1F)C(=O)NNC(=O)c1ccccc1 (configuration not stated) | inactive | 
CC(C)(C)c1nnc2sc(SCC(O)=C(C#N)c3nc4ccccc4[nH]3)nn2c1=O | inactive | 
COc1ccc(C(=O)C(C)OC(=O)c2cccc(S(=O)(=O)Nc3c(C)n(C)n(-c4ccccc4)c3=O)c2)cc1 (configuration not stated) | inactive | 
COc1ccc(NS(=O)(=O)c2cc(NC(=O)c3ccc(S(=O)(=O)N(C)C)cc3)ccc2N2CCOCC2)cc1 | inactive | 
CC(=O)Oc1ccc(C(C)=O)c2c1OCCO2 | inactive | 
COc1ccc(S(=O)(=O)Nc2ccc3oc(C)c(C(C)=O)c3c2)cc1 | 5.17 µM (active) | 
CCc1nc(C)cn1S(=O)(=O)c1cc(OC)c(C)cc1C | inactive | 
CCN(C(=O)COC(=O)CCC(=O)c1cccs1)C1CCCCC1 | inactive | 
Cc1cccc(N2CCN(c3ccc(NC(=O)/C=C\C(=O)O)cc3)CC2)c1 | inactive | 
CCOc1ccc(C(=O)CCN2CCOCC2)cc1 | 18.4 µM (active) | 
CC(=O)Nc1cc(C(=O)O)ccc1S(=O)(=O)c1ccc(Cl)cc1 | inactive | 
CSc1nc(C)cc(SC(C(C)=O)C(=O)Nc2ccccc2)n1 (configuration not stated) | inactive | 
O=C(Nc1c[nH]c(=O)[nH]c1=O)OCc1ccccc1 | inactive | 
COc1cccc2oc(CCc3ccccc3)cc(=O)c12 | inactive | 
CC1(C)CC(=O)C=C(c2cccc3c2Oc2ccccc2S3)C1 | inactive | 

SMILES | Potency | activity, positive = re-replication
Cc1nnc(NC(=O)/C=C/c2ccco2)s1 | inactive | 
Cc1cccc(COc2ccccc2/C=N/Nc2ccc([N+](=O)[O-])cc2)c1 | 10.3 µM (active) | 
CCC(=O)Nc1ccc(C(=O)Nc2ccc3c(c2)C(=O)N(CC2CCCO2)C3=O)cc1 (configuration not stated) | inactive | 
C[C@@H]1NS(=O)(=O)c2cc(Cl)ccc2O[C@@H]1c1ccccc1 | inactive | 
N#Cc1cccc(NC(=O)C2CCCN(C(=O)c3ccc(Cl)cc3)C2)c1 (configuration not stated) | inactive | 
Cc1cc(C(=O)NC2CC(C)(C)Cc3c2cnn3-c2ccccc2)n[nH]1 (configuration not stated) | inactive | 
CC(=O)Oc1ccccc1C1=NN(C(C)=O)C(c2ccccc2)C1 (configuration not stated) | inactive | 
C=CCN1C=C(C(=O)c2ccccc2)C(=O)CC1 | inactive | 
Cc1ccc(S(=O)(=O)N2CCN(C(=O)Cn3c(=O)cnc4ccccc43)CC2)c(C)c1 | inactive | 
CCCc1nc2c(c(=O)c3ccccc3n2C)c(=O)n1-c1cc(C)cc(C)c1 | inactive | 
COc1ccc(CCN2CC(C(=O)OCC(=O)NCc3ccccc3Cl)CC2=O)cc1OC (configuration not stated) | inactive | 
Cc1cccc(NC(=O)CSc2nnc(-c3ccco3)o2)c1 | inactive | 
O=C(COC(=O)c1ccccc1O)NCc1ccco1 | inactive | 
CN1CCN(c2ccc(NC(=O)c3cc(Cl)c4c(c3)OCCO4)cc2)CC1 | inactive | 
CCCCC(=O)N/N=C(\C)CC(=O)Nc1cc(Cl)ccc1OC | inactive | 
CCN(CC)c1ccc(/C=N/Nc2nc(C)cc(C)n2)c(O)c1 | 18.4 µM (active) | 
Fc1ccc(N2N=C(c3cccs3)CC2c2ccco2)c(F)c1 (configuration not stated) | 7.31 µM (active) | 
C/C(CC(=O)Nc1ccc(N(C)C)cc1)=N\NC(=O)c1ccccc1F | inactive | 
O=C(CN1CCc2ccccc2C1)Nc1cccc(S(=O)(=O)N2CCOCC2)c1 | inactive | 
CCN(CC)S(=O)(=O)c1ccc(NC(=O)c2cccnc2Cl)c(NC(=O)c2cccnc2Cl)c1 | 18.4 µM (active) | 
O=C(Nc1ccc(Cl)cc1)c1cc2nc(C3CC3)cc(C(F)(F)F)n2n1 | 16.4 µM (active) | 
O=C(CCc1ccccc1Cl)Nc1ccc(S(=O)(=O)Nc2nccs2)cc1 | inactive | 
COc1ccc(OC)c(-c2csc(NC(=O)COC(=O)C3CC3)n2)c1 | inactive | 
O=C(O)C(=Cc1ccccc1[N+](=O)[O-])c1ccccc1 | inactive | 
